Shown are actives, neighbours in structure and some others; about 4.1% of the full set was active somewhere.
Mac1 fbg enh – increases human CD11b/CD18 adhesion to fibrinogen; P05107+P11215; activation, % at 10 µM; K562 CD11b/CD18 adhesion to fibrinogen, ATPlite luminescence; hit rate 0.07% among 93,000;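 active = 10 µM primary screen giving 50% or more activity, confirmed by 40% or more on retest at that dose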
MRP resist rev – reverses drug resistance mediated by MRP. H69AR cells + 2 uM doxorubicin, CellTiter-Glo, 72 h. differential viability (reversal), % at 10 µM. hit rate 0.04% among 85,000. AID 602;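 active = viability drop by adding the cancer drug above about 55%, with treated viability meeting a 40% cutoff, limit read from the data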;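 also: larger differential means the compound sensitizes cells more to doxorubicin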
Pyk2 oligo antag – blocks oligomerization of human Pyk2 in cells. Q14289. Q293 cells, Pyk2 FERM NanoBiT luminescence; hits give low values. z-score (the deposit names both 25 µM and 10 µM). hit rate 0.83% among 99,000. AID 1347419;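 active = Z-score of -3 or lower, scaled per plate to the spread of control and sample wells; inactive = z-score above -3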;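 also: negative z-score means lost luminescence so less FERM oligomerization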
MRP1 act – activates MRP-1; hit rate 0.61% among 140,000; viability increase, % at 10 µM; H69AR cells + doxorubicin, viability rescue, CellTiter-Glo; AID 799;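 active = viability gain under doxorubicin at or above a set limit, the compound median plus 3 SD, cut at about 4.7% in these data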;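 also: MRP-1 overexpressing cells given doxorubicin 25 µM after compound pretreatment; 18-22 h compound pretreatment then 72 h with doxorubicin before readout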
Cav3 T inh – blocks human Cav3.2 T-type calcium channel. O95180. Cav3.2-expressing cells, Fluo-4 calcium fluorescence FDSS; hits give low values. B-score at 10 µM. hit rate 4% among 100,000;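 active = single-dose well whose peak fluorescence ratio is a statistical outlier from its plate by either plate-standardised score or position-corrected B-score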
Target sequence (O95180 whole entry, looked up): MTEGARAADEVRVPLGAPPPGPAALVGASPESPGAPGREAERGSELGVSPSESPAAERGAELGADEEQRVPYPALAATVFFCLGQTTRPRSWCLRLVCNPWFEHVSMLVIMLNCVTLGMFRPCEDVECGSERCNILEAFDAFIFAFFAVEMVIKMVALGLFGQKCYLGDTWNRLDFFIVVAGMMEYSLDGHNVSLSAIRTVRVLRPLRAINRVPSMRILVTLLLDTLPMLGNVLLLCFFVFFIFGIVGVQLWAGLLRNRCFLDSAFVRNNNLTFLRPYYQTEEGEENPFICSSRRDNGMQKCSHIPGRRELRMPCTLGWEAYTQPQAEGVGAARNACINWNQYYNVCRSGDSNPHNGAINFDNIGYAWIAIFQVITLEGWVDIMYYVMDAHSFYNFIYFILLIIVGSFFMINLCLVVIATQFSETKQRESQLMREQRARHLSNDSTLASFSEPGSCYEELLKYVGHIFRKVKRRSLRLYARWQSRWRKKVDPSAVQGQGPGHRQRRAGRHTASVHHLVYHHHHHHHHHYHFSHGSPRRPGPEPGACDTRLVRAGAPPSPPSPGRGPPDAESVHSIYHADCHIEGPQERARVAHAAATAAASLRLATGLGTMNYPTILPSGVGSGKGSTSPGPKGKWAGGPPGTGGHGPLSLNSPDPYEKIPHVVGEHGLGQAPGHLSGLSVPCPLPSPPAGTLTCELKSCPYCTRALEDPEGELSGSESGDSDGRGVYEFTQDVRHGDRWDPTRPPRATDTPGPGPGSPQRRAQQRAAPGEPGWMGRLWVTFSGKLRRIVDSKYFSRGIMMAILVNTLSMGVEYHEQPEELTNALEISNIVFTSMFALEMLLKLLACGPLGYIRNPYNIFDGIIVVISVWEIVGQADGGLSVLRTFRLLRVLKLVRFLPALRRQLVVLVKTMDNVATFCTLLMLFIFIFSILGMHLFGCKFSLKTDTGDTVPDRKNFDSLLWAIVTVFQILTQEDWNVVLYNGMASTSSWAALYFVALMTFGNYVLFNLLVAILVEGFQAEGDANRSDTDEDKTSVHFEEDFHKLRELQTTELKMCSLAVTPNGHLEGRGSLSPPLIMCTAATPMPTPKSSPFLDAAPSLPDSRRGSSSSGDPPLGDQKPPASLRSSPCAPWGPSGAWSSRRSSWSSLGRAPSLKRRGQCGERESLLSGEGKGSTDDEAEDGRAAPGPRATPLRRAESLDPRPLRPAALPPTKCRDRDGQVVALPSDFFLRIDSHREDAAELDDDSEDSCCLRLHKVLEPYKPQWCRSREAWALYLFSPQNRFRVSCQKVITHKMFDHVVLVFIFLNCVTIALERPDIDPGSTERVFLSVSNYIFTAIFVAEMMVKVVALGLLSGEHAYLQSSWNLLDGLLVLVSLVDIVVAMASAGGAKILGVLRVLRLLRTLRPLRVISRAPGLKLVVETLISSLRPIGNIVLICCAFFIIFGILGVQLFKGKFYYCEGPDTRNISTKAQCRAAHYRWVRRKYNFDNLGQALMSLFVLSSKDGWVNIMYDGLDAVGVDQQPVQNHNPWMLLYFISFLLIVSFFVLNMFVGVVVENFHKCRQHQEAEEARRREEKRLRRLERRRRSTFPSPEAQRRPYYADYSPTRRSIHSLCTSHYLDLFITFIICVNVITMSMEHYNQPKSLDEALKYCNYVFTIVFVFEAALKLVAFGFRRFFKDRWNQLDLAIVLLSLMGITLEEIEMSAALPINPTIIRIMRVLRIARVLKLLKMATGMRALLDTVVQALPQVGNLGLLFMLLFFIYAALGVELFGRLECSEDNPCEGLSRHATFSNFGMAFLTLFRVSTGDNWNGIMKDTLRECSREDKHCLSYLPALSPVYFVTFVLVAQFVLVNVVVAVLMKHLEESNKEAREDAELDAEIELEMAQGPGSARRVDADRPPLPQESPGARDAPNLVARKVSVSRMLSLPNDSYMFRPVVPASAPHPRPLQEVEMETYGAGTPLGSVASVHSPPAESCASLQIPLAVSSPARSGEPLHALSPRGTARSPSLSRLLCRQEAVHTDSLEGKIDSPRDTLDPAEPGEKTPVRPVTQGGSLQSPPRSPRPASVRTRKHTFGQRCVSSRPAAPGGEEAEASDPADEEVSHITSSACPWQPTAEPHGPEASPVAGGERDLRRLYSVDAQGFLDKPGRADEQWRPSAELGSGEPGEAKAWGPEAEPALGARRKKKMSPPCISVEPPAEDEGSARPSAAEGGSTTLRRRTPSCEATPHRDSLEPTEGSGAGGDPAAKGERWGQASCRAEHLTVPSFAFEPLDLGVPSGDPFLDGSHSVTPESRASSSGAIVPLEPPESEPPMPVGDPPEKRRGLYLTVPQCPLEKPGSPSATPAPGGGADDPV
CD11b adhes inh – inhibitors of human CD11b/CD18 binding to fibrinogen; P05107+P11215; K562 CD11b/CD18 adhesion to fibrinogen, ATPlite luminescence; Mn2+ added to activate the integrin; inhibition, % at 10 µM; hit rate 0.54% among 93,000;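 active = primary inhibition of 50% or more at 10 µM, then 40% or more on retest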
A number is an active result; n = inactive; x = no result shown.

SMILES | Mac1 fbg enh | MRP resist rev | Pyk2 oligo antag | MRP1 act | Cav3 T inh | CD11b adhes inh
O=C(Cc1ccccc1[N+](=O)[O-])Nc1ccc2c(c1)OCCO2 | n | x | x | n | x | n
CCc1cccc(CC)c1NC(=O)CN1CC(C)SC1=NC1CCCCC1 (stereo unspecified) | x | n | n | n | -5.3 | x
O=C(NC1(C(F)(F)F)NC(=O)N(c2ccccc2)C1=O)c1cccs1 (stereo unspecified) | x | x | x | n | x | x
O=Nc1ccc(NOC(=O)c2ccccc2Br)cc1 | x | x | x | n | x | x
Cc1cccc(OCCNc2cc(N3CCOCC3)ccc2[N+](=O)[O-])c1 | n | x | n | n | n | n
CCCCOc1ccccc1Cn1c(=O)oc2ccc(C)cc21 | n | x | n | n | n | n
CCN(C(=O)c1cnc(N2CCN(c3ncccn3)CC2)c2ccccc12)c1cccc(Cl)c1 | x | n | -3.3 | n | -6.6 | x
Cc1scc(C(=O)N/N=C/c2ccc(OCC(C)C)cc2)c1C | n | x | n | n | -4.3 | n
CN(C)CCOC(=O)CCc1ccccc1 | n | n | n | n | n | n
Cc1cc(Br)ccc1OCCCCN1CCC(C)CC1 | x | x | x | n | x | x
Cc1ccc(/C(O)=C2/C(=O)C(=O)N(CCCn3ccnc3)C2c2ccccn2)cc1 (stereo unspecified) | x | n | x | n | x | x
Cc1ccc(N(CC(=O)N/N=C/c2ccc(OC3CSC3)cc2)S(=O)(=O)c2ccccc2)cc1 | n | x | n | n | -2.71 | n
CCOc1ccccc1NC(=O)CSc1nnc(-c2ccccc2Cl)n1Cc1ccco1 | n | n | n | n | -7.7 | n
COC(=O)c1cc(NC(=O)C2CCCN(S(=O)(=O)c3c(C)n[nH]c3C)C2)cc(C(=O)OC)c1 (stereo unspecified) | x | n | x | x | x | x
O=C(ONc1ccc(N=NC(=O)c2ccccc2O)cc1)c1ccccc1 | n | n | n | n | -4.5 | n
CSc1nnc2c3ccccc3n(CCc3ccccc3)c2n1 | n | n | -3.3 | n | n | n
CC(=O)NCCc1cc2cc(C)c(C)cc2[nH]c1=O | n | n | n | n | x | n
O=C(CSc1nc2ccccc2o1)Nc1ccc(N2CCOCC2)c(Cl)c1 | n | n | n | n | -3.76 | n
CCCc1cc(-c2n[nH]c(C)c2-c2ccc(C(=O)OCC)o2)c(O)cc1O | n | n | n | n | n | n
O=C(COC(=O)c1ccccc1NC(=O)c1ccco1)Nc1ccc2c(c1)OCO2 | n | n | -3.8 | n | n | n
[C-]#[N+][C@H](O[C@@H]1O[C@H](CO)[C@@H](O)[C@H](O)[C@H]1O)c1ccccc1 | x | x | x | x | -5.73 | x
Cc1ccc2sc3ccc(NC(=O)c4ccccc4Cl)cc3c(=O)c2c1 | x | x | n | n | n | x
O=C(CCSc1nc(-c2ccco2)cc(C(F)(F)F)n1)N1CCN(c2ccccn2)CC1 | n | n | n | n | -5.5 | n
COc1cc(S(=O)(=O)N2CCN(c3ccc(F)cc3)CC2)ccc1Cl | n | x | -3.28 | n | n | n
COC(=O)c1ccc(CNC(=O)COC(=O)CCC2CCCC2)cc1 | x | x | x | n | x | x
SMILES | Mac1 fbg enh | MRP resist rev | Pyk2 oligo antag | MRP1 act | Cav3 T inh | CD11b adhes inh
COc1ccccc1-c1nnc(SCC(=O)c2ccc(C3CCCCC3)cc2)n1Cc1ccco1 | n | n | n | n | -4.7 | n
COc1ccccc1/C=c1\sc2nc(-c3ccncc3)nn2c1=O | x | n | x | x | x | x
CCSc1nc2ccccc2n1Cc1ccccc1F | x | n | n | n | -4.97 | x
Cc1cc(C)c(NC(=O)c2sc3nc4c(cc3c2N)C(=O)CC(C)(C)C4)c(C)c1 | x | x | x | 5.4 | x | x
CCN=c1sc2ccccc2n1CC(O)COc1ccccc1 (stereo unspecified) | n | n | n | n | -4.2 | n
CC(Sc1nnc(-c2ccc(Cl)cc2Cl)n1Cc1ccccc1)C(=O)Nc1nccs1 (stereo unspecified) | x | n | n | n | -8.18 | x
COc1ccc(N(C(=O)c2cnccn2)C(C(=O)NC2CCCCC2)c2ccc(Cl)cc2)cc1 (stereo unspecified) | x | n | n | x | n | x
Cc1ccnc(NC(=O)COc2c(C)cc(C)cc2[N+](=O)[O-])c1 | x | x | x | n | x | x
Cn1c(=O)n(Cc2ccccc2F)c(=O)c2c1nc1n2CCCN1CCc1ccccc1 | n | x | n | n | n | n
CCOC(=O)CSc1nnc2c(n1)C1(C)CCC2C1(C)C (stereo unspecified) | n | x | n | n | n | n

Bioassay records (PubChem BioAssay)
